Measurements: PubChem BioAssay (Tox21)
Records with an inconclusive call do not appear. Where a call stands in place of a potency, no number is given. A number with no mark means an inactive call. The source made the active and inactive calls. The call rests on the fitted dose curve; in most records, active means well fitted inhibition curve with a large enough effect in the signal ratio in the repeat runs, with a control signal flat; inconclusive means weak or mixed curves, or effect the other way; inactive means flat fitted curve, though single readings scatter; the % refers to the signal ratio.

target: D(2) dopamine receptor (Homo sapiens) (UniProt P14416); test: Dopamine D2 receptor (DRD2) small molecule antagonists, cell-based qHTS assay (AID 1963595); conditions: HEK293-DRD2 cAMP HTRF antagonist mode; series mostly up to 92.4 µM
Sequence (P14416 whole entry, looked up): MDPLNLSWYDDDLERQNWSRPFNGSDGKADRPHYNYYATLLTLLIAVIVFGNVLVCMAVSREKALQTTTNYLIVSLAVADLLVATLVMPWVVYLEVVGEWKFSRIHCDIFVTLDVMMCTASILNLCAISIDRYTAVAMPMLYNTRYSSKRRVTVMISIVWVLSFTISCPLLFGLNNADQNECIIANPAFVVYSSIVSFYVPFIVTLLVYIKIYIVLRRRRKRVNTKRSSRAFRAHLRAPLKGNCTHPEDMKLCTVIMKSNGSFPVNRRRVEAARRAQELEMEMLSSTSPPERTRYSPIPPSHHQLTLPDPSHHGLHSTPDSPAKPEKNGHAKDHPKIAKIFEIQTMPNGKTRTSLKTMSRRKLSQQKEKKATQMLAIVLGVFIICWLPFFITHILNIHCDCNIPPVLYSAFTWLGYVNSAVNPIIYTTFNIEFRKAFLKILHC
Excerpt: National Center for Advancing Translational Sciences [NCATS]
Division of Preclinical Innovation [DPI]
U.S. Environmental Protection Agency [EPA]
National Institutes of Environmental Health Sciences [NIEHS]
National Toxicology Program [NTP]
U.S. Food and Drug Administration [FDA]
DRD2 is the D2 subtype of the dopamine receptor, which is coupled to Gi subtype of G protein-coupled receptor. This G protein-coupled receptor inhibits adenylyl cyclase activity. The DRD2-HEK293 cell line stably expressing D2 dopamine receptor can be used for screening agonists and antagonists of interactions between D2 and its ligands. The Hek293-DRD2 cAMP assay is based on HTRF technology. It measures changes of cAMP accumulation in response to Gi coupled GPCR activation or inhibition.
Tox21 Assay Protocol Summary:
DRD2-Hek293 cells were dispensed at 600 cells/3uL/well in 1536-well white plates using a Multidrop Dispenser. After the assay plates were incubated at a 37 C/5% CO2 incubator for 24 h, 1 uL of Ro20-1724 at final concentration of 0.1 mM was transferred to the assay plate by a Flying Reagent Dispenser. Following Ro20-1724 addition, 23 nL of compound dissolved in DMSO, positive controls or DMSO only was added to the assay plates via Wako pintool station. The assay plates were incubated at room temperature for 10 min. Next, 1 uL of mixture of NKH477 (final concentration at 200 nM) and quinpirole (final concentration at 12 nM) was added into the plates. After the assay plates were incubated at room temperature for an additional 30 min, 2.5 ul/well of cAMP-d2 and 2.5 ul/well of anti-cAMP-cryptate were added respectively into the assay plates using a Flying Reagent Dispenser. The plates were incubated at room temperature for 1 h. The fluorescence intensity in the plates was measured at 340 nm excitation and 665 & 620 nm emission by an Envision plate reader.
Potency means the concentration at half of the fitted maximal effect.

| SMILES | Potency | activity change, negative = inhibition |
| --- | --- | --- |
| CC1=NN(c2ccc(C(=O)O)cc2)C(=O)C1 | inactive | – |
| O=C(O)c1cc(-c2ccc(F)cc2F)ccc1O | inactive | – |
| CCOC(C)=O | inactive | – |
| Cc1cc(F)ccc1-c1cc(N2CC[C@@H](O)[C@H]2CO)ncc1N(C)C(=O)C(C)(C)c1cc(C(F)(F)F)cc(C(F)(F)F)c1 | inactive | – |
| C[N+]1(C)CCC(=C(c2ccccc2)c2ccccc2)CC1 | inactive | – |
| CN(C)C(=O)C1(N2CCCCC2)CCN(CC[C@@]2(c3ccc(Cl)c(Cl)c3)CN(C(=O)c3ccccc3)CCO2)CC1 | 64.1 µM (active) | – |
| O=P(O)(O)Oc1ccccc1 | inactive | – |
| CC(=O)OCC[N+](C)(C)C | inactive | – |
| Cc1c(C)n(CCN(C)C)c2ccc(C(=O)OCCN(C)C)cc12 | inactive | – |
| CCCSS/C(CCO)=C(\C)N(C=O)Cc1cnc(C)nc1N | inactive | – |
| C[N+]1(C)[C@@H]2CC(OC(=O)[C@H](CO)c3ccccc3)C[C@H]1[C@@H]1O[C@@H]12 (stereo not given in full) | inactive | – |
| COC[C@H](c1ccc(C(F)(F)F)cc1)N1CCN(C2(C)CCN(C(=O)c3c(C)ncnc3C)CC2)C[C@H]1C | inactive | – |
| CN1C(=O)CC(c2ccccc2)C1=O (stereo not given) | inactive | – |
| CCCCCCCCCCCCCCCC/C=C/C1CC(=O)OC1=O (stereo not given) | inactive | – |
| NS(=O)(=O)c1cc(C(=O)NN2C[C@H]3[C@H]4CCC(C4)[C@H]3C2)ccc1Cl | inactive | – |
| O=C(OCc1ccccc1)C(=O)OCc1ccccc1 | inactive | – |
| O=C(N[C@@H](Cc1ccccc1)[C@@H](O)C(=O)N1C[C@@H](O)[C@@H](O)C1)c1cc2cc(Cl)ccc2[nH]1 | inactive | – |
| C[Si](NC1CCCCC1)(NC1CCCCC1)NC1CCCCC1 | inactive | – |
| CCC(=O)O[C@]1(C(=O)COC)[C@@H](C)C[C@H]2[C@@H]3CCC4=CC(=O)C=C[C@]4(C)C3(F)[C@@H](O)C[C@@]21C (stereo not given in full) | inactive | – |
| CCCCOCC | inactive | – |

| SMILES | Potency | activity change, negative = inhibition |
| --- | --- | --- |
| CC(C(=O)O)c1ccc(C(=O)c2ccccc2)s1 (stereo not given) | inactive | – |
| O=C(OCC(O)CO)c1ccccc1Nc1ccnc2c(C(F)(F)F)cccc12 (stereo not given) | inactive | – |
| C#CC(O)CCCCC (stereo not given) | inactive | – |
| NC(CO)C(=O)NNCc1ccc(O)c(O)c1O (stereo not given) | inactive | – |
| CC(=O)c1ccc2ccc3ccccc3c2c1 | inactive | – |
| NCC[C@H](O)C(=O)N[C@@H]1C[C@H](N)[C@@H](O[C@H]2O[C@H](CN)[C@@H](O)[C@H](O)[C@H]2O)[C@H](O)[C@H]1O[C@H]1O[C@H](CO)[C@@H](O)[C@H](N)[C@H]1O | – | -0.368% [at 0.348 µM] |
| Cc1cc(C)n(CO)n1 | inactive | – |
| CC(CC(C#N)(c1ccccc1)C(C)C)N(C)C (stereo not given) | inactive | – |
| Cc1nc(C)nc(N2C[C@@H](C)N(c3ccnc([C@@H](C)O)n3)[C@@H](C)C2)n1 | inactive | – |
| CCCCCCCCCC(=O)OCC | inactive | – |
| CCN(CCC#N)c1ccc(N=Nc2ccc([N+](=O)[O-])cc2)cc1 | inactive | – |
| Cc1ccc2c(c1)C(=O)c1ccccc1C2=O | inactive | – |
| C[N+]1(CC2COC(c3ccccc3)(c3ccccc3)O2)CCCCC1 (stereo not given) | – | 7.28% [at 18.9 µM] |
| CCCCc1ccc2c(n1)[C@@H](c1ccc(OC)cc1C[C@H](C)C(=O)O)[C@H](C(=O)O)[C@H]2c1ccc2c(c1)OCO2 | inactive | – |
| CC(C)c1cc(C(C)C)cc(C(C)C)c1 | inactive | – |
| C[C@H](N)C(=O)N[C@@H](C)C(=O)NC1[C@H]2CN(c3nc4c(cc3F)c(=O)c(C(=O)O)cn4-c3ccc(F)cc3F)C[C@@H]12 (stereo not given in full) | inactive | – |
| CC(COc1ccccc1)NC(C)C(O)c1ccc(O)cc1 (stereo not given) | 23.7 µM (active) | – |
| [Cu+] | inactive | – |
| CC(C)(O)c1ccccc1 | inactive | – |
| CCOC(=O)/C=C/C(=O)O | inactive | – |
